The target of test [1] is Cytochrome P450 1A2 (Homo sapiens) (UniProt P05177). In words: p450-cyp1a2 (AID 410; calls by dose curve; note: potency is the fitted concentration of half-maximal effect;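 for activity change, negative = inhibition: -100% = full effect of reference inhibitor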). Summed up:
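Read-out is luminescence from luciferin produced by CYP1A2 demethylation of Luciferin-ME (100uM, at Km). Detection reagent stopped the 60 min NADPH-dependent reaction; signals were normalized to 57 uM furafylline.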

Test [2] can be described thus: NFAT Signaling Pathway (AID 444; active = well fitted curve in either direction with a large enough effect, not every such curve was filed as active;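 note: carbachol stimulus at about its EC50 of 1 µM final; % is set by controls: 0 for no effect and ±100 for the full control effect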). Particulars: Jurkat NFAT-bla M1, carbachol, beta-lactamase ratio, 5 h. Summed up:
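Jurkat cells carrying an NFAT-driven β-lactamase reporter and co-transfected muscarinic M1 receptor were treated with compound plus carbachol (1 uM final, an EC50 level) for 5 h at 37 °C. CCF4 loading followed for 1 h at RT; 460/530 nm ratio gave %activity.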

The nature of test [3]: Stat Signaling Pathway (AID 446; active = well fitted curve in either direction with a large enough effect, not every such curve was filed as active;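 note: ME-180 cervical cancer cells given 40 pM IL-6 alongside compound; SIE-controlled beta-lactamase reporter measured as 460/530 nm FRET emission ratio; % is set by controls: 0 for no effect and ±100 for the full control effect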). Summed up:
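Normalization used AC90 stimulation (300 pM IL-6) and AC90 inhibition (125 nM pan-JAK inhibitor at 40 pM IL-6). The underlying signal is SIE-driven beta-lactamase in ME-180 cells after 5 h IL-6 exposure with compound.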

Test [4] has as its target Glucocorticoid receptor (Homo sapiens) (UniProt P04150). In words: GR-GFP Redistribution (AID 450;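 active = compounds whose dose series gives a full or clear partial fitted curve of increased nuclear translocation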; note: potency is the fitted concentration of half-maximal effect). The note with it: U2OS GR-GFP nuclear translocation, laser cytometry, 2 h.
Test [5] has the same target. The test is described as follows: GR-EFC Redistribution (AID 451; calls by dose curve; note: potency is the fitted concentration of half-maximal effect). The note with it: CHO-K1 GR-EFC translocation, beta-gal luminescence, 2 h. Summed up:
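CHO-K1 cells stably expressing nuclear-localized β-gal enzyme acceptor and GR fused C-terminally to the enzyme donor fragment; ligand-driven nuclear translocation restores β-gal by complementation. Compounds titrated up to 46 uM final, 2 h at 37 °C; luminescence read.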

For test [6], the target named is Mitogen-activated protein kinase 10 (Mus musculus) (UniProt Q61831). The test is described as follows: JNK3 AlphaScreen Assay (AID 530; active = well fitted curve in either direction with a large enough effect, not every such curve was filed as active;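 note: kinase came from lysate of stimulated human HepG2 cells; signal reports phosphorylation of biotinylated GST-cJun 1-79 at Ser73 with 10 µM ATP; % is set by controls: 0 for no effect and ±100 for the full control effect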). Summed up: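 Biotinylated GST-cJun(1-79) served as substrate for JNK3 in HepG2 lysates stimulated with IL-1beta and TNF-alpha. ATP was 10 uM final, pH 7.6. Ser73 phosphorylation was quantified by AlphaScreen (680 nm excitation).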
For orientation: Alpha assays give light when donor and acceptor beads are brought close together.

A short description of test [7]: Cell Viability - BJ (AID 421; calls by dose curve;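 note: potency is the fitted concentration of half-maximal effect; cells exposed to compound for 40 hours at 37 °C before readout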). The note with it: BJ fibroblast viability, qHTS. Summed up: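 Normal human BJ foreskin fibroblasts, 1500/well in complete medium, treated 40 hr at 37 °C. Cellular ATP by CellTiter-Glo luminescence; normalized to DMSO and 100 uM tamoxifen, AC50 from Hill fit.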
Test [8] is described as follows: Cell Viability - Jurkat (AID 426;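 active = dose-dependent loss of cell ATP signal giving a full or clear fitted curve, ranked by lower potency value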; note: potency is the fitted concentration of half-maximal effect). The note with it: qHTS. Summed up: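 Cytotoxicity was scored as loss of cellular ATP, measured by luciferase-based luminescence, in Jurkat clone E6-1 cells after 40 h compound treatment; tamoxifen and doxorubicin served as positive controls.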
Test [9] can be described thus: Cell Viability - Hek293 (AID 427;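 active = compounds whose dose-response curve shows a full or clear partial loss of cell viability, called from curve shape rather than a numeric limit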;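 note: potency is the fitted concentration of half-maximal effect; cells exposed to compound for 40 hours at 37 °C before reading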). The note with it: qHTS. Summed up:
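HEK293 cells in complete medium were exposed to compound for 40 hr at 37 °C, then cellular ATP was read by CellTiter-Glo luminescence. Data were normalized to DMSO (basal) and 100 uM tamoxifen (100% inhibition), and AC50 came from Hill fits.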
On the technique in general: In qHTS, concentration-response curves come from the screen itself.

Test [10] can be described thus: Cell Viability - HepG2 (AID 433; calls by dose curve; note: potency is the fitted concentration of half-maximal effect). Particulars: qHTS. Summed up:
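Read-out is luciferase-based quantitation of cellular ATP as a measure of viable HepG2 cells after 40 h treatment at 37 °C. Signal decrease is scaled between DMSO-only and 100 uM tamoxifen controls, with AC50 fitted by the Hill equation.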

Test [11] can be described thus: Cell Viability - MRC5 (AID 434; calls by dose curve;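 note: potency is the fitted concentration of half-maximal effect; potency reflects cytotoxicity seen as loss of intracellular ATP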). The note with it: MRC5 lung fibroblast viability, qHTS. Summed up: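 Decrease in intracellular ATP, quantified by luciferase light output, reflects compound toxicity toward MRC5 cells exposed for 40 hr in complete culture medium. Concentration-response curves, scaled between DMSO and 100 uM tamoxifen, gave AC50 values.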
Test [12] in a line: Cell Viability - SK-N-SH (AID 435; calls by dose curve;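 note: potency is the fitted concentration of half-maximal effect; compound exposure lasted 40 h at 37 °C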). Particulars: SK-N-SH neuroblastoma cell viability qHTS. Summed up: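 Luminescent ATP signal served as the viability read-out after 40 hours of compound treatment of human neuroblastoma SK-N-SH cells. Concentration-response data, scaled between DMSO and 100 uM tamoxifen, gave AC50 values by standard Hill modeling.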
Test [13] is described as follows: Cell Viability - N2a (AID 540).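 Note: plate controls were DMSO alone for no effect and tamoxifen control for full effect; nearly all actives have a fitted effect of over 45% in size.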 The note with it: N2a mouse neuroblastoma cell viability; activity change, negative = cytotoxicity: at 92.2 µM (top of the series). Summed up: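 In this qHTS cytotoxicity screen, ATP-dependent luciferase luminescence reports viable N2a cells after a 40 hr compound exposure in complete culture medium. Potencies are AC50 values from standard Hill equation fits.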

Test [14] is described as follows: Cell Viability - HUV-EC-C (AID 542). Note: % is set by controls: 0 for no effect and ±100 for the full control effect; nearly all actives have a fitted effect of over 35% in size. Summed up: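 Concentration-dependent ATP loss in HUV-EC-C cells is the measure. Exposure lasts 40 hr at 37 °C; luminescence follows CellTiter-Glo addition, and Hill fits give AC50.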
Test [15] in a line: Cell Viability - H-4-II-E (AID 543). Note: % is set by controls: 0 for no effect and ±100 for the full control effect; nearly all actives have a fitted effect of over 35% in size. Summed up:
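AC50 from Hill-modelled qHTS concentration-response curves. H-4-II-E rat hepatoma cells in complete medium, 40 hr exposure at 37 °C, viability by CellTiter-Glo ATP luminescence.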

Test [16] can be described thus: Cell Viability - Renal Proximal Tubule (AID 545).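 Note: 0% = DMSO only and -100% = 100 µM tamoxifen; nearly all actives have a fitted effect of over 40% in size.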 The note with it: renal proximal tubule cells viability, primary cells of rat origin; activity change, negative = cytotoxicity: at 91.7 µM (top of the series). Summed up: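 Luminescent ATP signal (CellTiter-Glo) served as the viability read-out after 40 hr compound exposure of freshly isolated rat proximal tubule cells at 37 °C. Concentration-dependent ATP loss was fitted with the Hill equation to give AC50.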

The nature of test [17]: Cell Viability - Mesenchymal (AID 546).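 Note: cells exposed to compound for 40 hours before reading; 0% = DMSO only and -100% = 100 µM tamoxifen.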 Particulars: mesenchymal cells viability, qHTS; activity change, negative = cytotoxicity: at 91.7 µM (top of the series). Summed up: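 In this qHTS cytotoxicity format, glomerulus-derived human mesenchymal kidney cells received compound for 40 hr, then luciferase-based ATP quantitation. Concentration-response data were fitted with the Hill equation.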

Test [18] in a line: Cell Viability - NIH 3T3 (AID 541).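 Note: plate controls were DMSO alone for no effect and tamoxifen positive control for full effect; nearly all actives have a fitted effect of over 25% in size.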 Particulars: NIH 3T3 cell viability, qHTS; activity change, negative = cytotoxicity: at 92.2 µM (top of the series). Summed up:
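In this cytotoxicity screen, acute toxicity is scored as an ATP drop measured by CellTiter-Glo in NIH 3T3 fibroblasts following a 40 hr, 37 °C incubation with compound.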

The nature of test [19]: Cell Viability - SH-SY5Y (AID 544).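 Note: 0% = DMSO alone and -100% = 100 µM tamoxifen; nearly all actives have a fitted effect of over 55% in size.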 The note with it: SH-SY5Y neuroblastoma cell viability; viability change, negative = cytotoxic: at 92.2 µM (top of the series). Summed up:
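Quantitative HTS in SH-SY5Y neuroblastoma cells, 40 hr treatment at 37 °C, ATP content by luciferase luminescence; AC50 from Hill fits.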

Records with an inconclusive call do not appear. Where a structure was tested more than once in an assay, its records may differ in their call. Active and inactive are the calls of the source. Unless noted, calls come from the whole dose curve; as a rule, active = well fitted curve in the direction sought with a large enough effect; inconclusive = small, poorly fitted or top-dose-only effect, or another doubt; inactive = no such curve, though single readings can be large; an effect the other way counts as inactive or inconclusive.

Glucocorticoid receptor (Homo sapiens), sequence (P04150 whole entry, looked up): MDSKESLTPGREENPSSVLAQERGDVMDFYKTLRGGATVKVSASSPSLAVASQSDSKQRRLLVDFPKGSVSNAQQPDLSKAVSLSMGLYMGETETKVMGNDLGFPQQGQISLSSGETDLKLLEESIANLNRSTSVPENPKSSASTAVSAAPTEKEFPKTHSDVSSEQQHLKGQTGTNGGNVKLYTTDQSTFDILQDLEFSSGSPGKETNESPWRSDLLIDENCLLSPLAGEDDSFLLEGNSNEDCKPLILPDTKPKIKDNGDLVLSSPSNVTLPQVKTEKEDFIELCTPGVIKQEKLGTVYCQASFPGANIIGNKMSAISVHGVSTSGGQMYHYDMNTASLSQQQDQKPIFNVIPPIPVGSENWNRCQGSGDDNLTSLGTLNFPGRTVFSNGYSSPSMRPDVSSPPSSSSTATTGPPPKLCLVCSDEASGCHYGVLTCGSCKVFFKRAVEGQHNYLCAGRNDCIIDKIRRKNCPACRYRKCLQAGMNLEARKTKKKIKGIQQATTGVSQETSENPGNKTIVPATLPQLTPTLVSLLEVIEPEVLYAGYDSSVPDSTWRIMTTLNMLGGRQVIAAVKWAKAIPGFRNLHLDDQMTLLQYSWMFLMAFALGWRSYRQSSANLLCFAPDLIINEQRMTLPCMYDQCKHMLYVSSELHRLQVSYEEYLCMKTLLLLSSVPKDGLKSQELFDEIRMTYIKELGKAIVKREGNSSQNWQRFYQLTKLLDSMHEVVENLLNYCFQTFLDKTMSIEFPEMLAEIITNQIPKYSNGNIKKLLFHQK
Cytochrome P450 1A2 (Homo sapiens), sequence (P05177 whole entry, looked up): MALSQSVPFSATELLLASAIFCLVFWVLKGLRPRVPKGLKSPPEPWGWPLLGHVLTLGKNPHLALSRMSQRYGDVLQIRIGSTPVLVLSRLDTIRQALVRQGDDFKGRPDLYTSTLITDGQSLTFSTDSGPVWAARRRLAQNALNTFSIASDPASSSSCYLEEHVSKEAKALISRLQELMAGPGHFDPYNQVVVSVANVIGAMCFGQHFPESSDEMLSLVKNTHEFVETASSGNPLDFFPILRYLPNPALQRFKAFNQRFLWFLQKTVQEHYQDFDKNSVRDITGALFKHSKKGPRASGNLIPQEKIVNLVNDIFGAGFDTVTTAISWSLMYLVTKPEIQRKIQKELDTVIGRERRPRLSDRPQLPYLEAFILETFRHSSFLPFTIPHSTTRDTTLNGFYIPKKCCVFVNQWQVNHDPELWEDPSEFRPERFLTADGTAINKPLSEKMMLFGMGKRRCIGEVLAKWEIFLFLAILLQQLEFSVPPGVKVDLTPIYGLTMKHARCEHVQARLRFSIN

Take `COc1ccccc1N1CCN(CCN2C(=O)CC3(CCCC3)CC2=O)CC1`: the Potency in [1] is 31.6 µM (active) and inactive; in [4], > 46 µM (inactive); in test [5], > 46 µM (inactive). For the same molecule, the activity change, negative = inhibition in test [2] (at 38 µM (top of the series)) was -25.7% (inactive). For the same molecule, the molecule was classed as inactive in [3] and in test [6].

Take `CC(=O)OCC[N+](C)(C)C`: the activity change, negative = inhibition in test [2] (at 17.2 µM (top of the series)) is 122% [activator] (active). The result in [3] was inactive. For the same molecule, the Potency in test [4] was > 20.6 µM (inactive).

Consider `Nc1cccc2c(N)cccc12`, for which the Potency in [7], in test [8], in test [9], in [10], in test [11] and in test [12] was > 92 µM (inactive) throughout. The molecule was classed as inactive in [6]. Also, the Potency entry in test [13], in [14], in [15], in test [16] and in [17] was “inactive” each time.

With `CC(=O)OC/C=C(C)/C=C/C=C(C)/C=C/C1=C(C)CCCC1(C)C`, the Potency in [7] is > 92 µM (inactive); in test [8] it was 63.9 µM (active); in test [9], > 92 µM (inactive); in test [10] it was > 92 µM (inactive); in test [11], > 92 µM (inactive). In [6], the molecule was classed as inactive. Further, the Potency entry in test [13], in test [14] and in test [17] was “inactive” in each case. Further, in test [18], the activity change, negative = cytotoxicity is -114% (active). The viability change, negative = cytotoxic in test [19] is -99.5% (active).

For the molecule `CN1CCCN(C(c2ccccc2)c2ccc(Cl)cc2)CC1` (configuration not stated), the activity change, negative = inhibition in test [2] (at 17.2 µM (top of the series)) was -95.8% (active). Further, the call in test [3] was inactive. The Potency in test [4] was 6.11 µM (active).

With `O=C(O)c1ccccc1S`, the activity change, negative = inhibition in [2] (at 17.2 µM (top of the series)) was 24.8% (inactive). The molecule was classed as inactive in test [3]. For the same molecule, in test [4], the Potency was > 20.6 µM (inactive).

`CC(=O)[C@@]1(O)CC[C@H]2[C@@H]3C[C@H](C)C4=CC(=O)CC[C@]4(C)[C@H]3CC[C@@]21C`: the activity change, negative = inhibition in test [2] (at 17.2 µM (top of the series)) is 19.2% (inactive). Also, the result in test [3] was inactive. The Potency in test [4] was 0.00082 µM (active).

`Nc1c[n+](N2CCOCC2)no1`: the Potency in test [4] and in [5] was > 46 µM (inactive) each time. The outcome in [6] was inactive.

For the molecule `OCCOCCN1CCN(C(c2ccccc2)c2ccc(Cl)cc2)CC1` (configuration not stated), the outcome in test [3] was inactive.

Regarding `CCCC(=O)c1cc(O)c(O)cc1O`, the Potency in [7], in test [9], in test [10] and in test [11] was > 92 µM (inactive) throughout. For the same molecule, the outcome in test [6] was inactive. Also, the Potency result in [14], in [15] and in test [16] was “inactive” throughout. The viability change, negative = cytotoxic in [19] is -93.1% (active).

Consider `CC(NCCC(c1ccccc1)c1ccccc1)c1ccccc1` (configuration not stated), for which, in [3], the molecule was called inactive. Further, in test [4], the Potency was > 20.6 µM (inactive).

For `Clc1ccc2c(c1)N=C(N1CCNCC1)c1ccccc1N2`, the Potency in [4] and in test [5] was > 46 µM (inactive) in each case. The result in test [6] was inactive.

Turning to `Cc1cc(C(C)(C)C)c(O)c(C(C)(C)C)c1`, the Potency in [7], in test [8], in test [9], in [10], in test [11] and in [12] was > 92 µM (inactive) each time. The Potency entry in [13], in test [14], in test [15], in test [19], in [16] and in test [17] was “inactive” in each case. The activity change, negative = cytotoxicity in test [18] was 2.09% (inactive).

The values are drawn from PubChem BioAssay (NCATS).
